Source: PubChem BioAssay (several laboratories)
NPR2 activator = GC-B (human) receptor activation | P20594 | HEK293-GC-B cells, CNP EC30, cGMP TR-FRET; 0% at EC30 CNP, 100% saturating CNP | activation, % at 10 µM | 370,000 compounds, 0.11% hits;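 active = activation at 10 µM reaching about 35% in either raw or pattern-adjusted values, limit read from the data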
NPR1 activator = GC-A (human) enzyme activation; HEK293 GC-A cells, cGMP TR-FRET, EC30 ANP; 0% at EC30 ANP, 100% saturating ANP; activation, % at 10 µM; 370,000 compounds, 0.14% hits; AID 1671463; in the data active = activation above about 40%
PLCb3 inh = PLC-beta3 (human) inhibition, primary screen; Q01970; Purified PLC-beta3, fluorogenic substrate, fluorescence; inhibition, % at 12.2 µM; 370,000 compounds, 0.18% hits; in the data active = inhibition above about 11%
PLC-gamma1 inh = PLC-gamma1 (human) inhibition, primary screen; P19174; purified PLC-gamma1, fluorogenic substrate, fluorescence; inhibition, % at 12.2 µM; 370,000 compounds, 0.84% hits; AID 720700
PLCgamma1 ctr = PLC-gamma1 inhibition, counter-screen for PLC-beta3 hits; inhibition, % at 12.3 µM; 3,300 compounds, 3.1% hits; AID 743258; purified PLC-gamma1, fluorogenic substrate, fluorescence; shares compounds with PLC-gamma1 inh
PLCb3 confirm = confirmation of human PLC-beta3 inhibitors | shares compounds with PLC-gamma1 inh | purified PLC-beta3, fluorogenic substrate fluorescence | inhibition, % at 12.3 µM | 3,300 compounds, 1% hits; in the data active = inhibition above about 11%
Numbers stand for hits; – = inactive; · = no result shown. Shown are actives, neighbours in structure and some others; about 1.2% of the full set was active somewhere. Rule as the data show it, unless noted: active = inhibition above about 9.5%; inactive = the rest.

SMILES	NPR2 activator	NPR1 activator	PLCb3 inh	PLC-gamma1 inh	PLCgamma1 ctr	PLCb3 confirm
O=C1C=C(N2CCOCC2)CO1	–	–	–	–	·	·
COc1ccc(S(=O)(=O)NCC(=O)NCc2cc(=O)n(C)c(=O)n2C)cc1C	–	–	–	9.9	–	–
COC(=O)[C@H](C)N(Cc1ccc(Cl)c(Cl)c1)S(=O)(=O)CCN1CCCC1	–	–	–	–	·	·
COc1ccccc1-c1cc(NC(C)=O)c2ncc(-c3ccc(S(C)(=O)=O)cc3)n2c1	–	–	–	–	·	·
Cc1ccccc1C(=O)N1CCC(C(=O)N2CCN(Cc3ccc4c(c3)OCO4)CC2)CC1	–	–	–	12	–	–
CC(NC(=O)C1CCCN(S(=O)(=O)N2CCOCC2)C1)c1ccccc1 (stereo not drawn)	–	–	–	–	·	·
O=C(NCCc1ccccc1)C1CCCN1S(=O)(=O)c1ccc(F)cc1 (stereo not drawn)	–	–	12.1	–	–	–
CCCN1CCCc2cc(CN)ccc21	–	–	–	–	·	·
CN(C)S(=O)(=O)c1ccc(C(=O)N2CCCC2c2nc3ccccc3s2)cc1 (stereo not drawn)	–	–	11	–	–	–
C/C(=N\N=C(/N)SC1CC(=O)N(c2ccc(Cl)cc2)C1=O)c1cccs1 (stereo not drawn)	–	–	–	9.9	–	–
CN(C(=O)COC(=O)C1CCN(S(=O)(=O)c2ccc3c(c2)OCCO3)CC1)C1CCS(=O)(=O)C1 (stereo not drawn)	–	–	–	13.7	–	–
O=C(NCc1ccc(Cl)cc1)N1CCN(S(=O)(=O)c2ccccc2)CC1	–	–	–	–	·	·
Cn1c(N)c(C(=O)CSc2nc3ccccc3c(=O)n2Cc2ccccc2)c(=O)n(C)c1=O	–	–	–	11	–	–
Cc1cccc(/N=C2/NC(=O)C(Cc3ccccc3)S2)n1 (stereo not drawn)	–	–	–	–	·	·
CCC(=O)Nc1nnc(C)s1	–	–	–	10	–	–
Cc1nc(-c2ccncc2)nc(NCCNc2ncccc2C(F)(F)F)c1Cl	–	–	–	12	–	–
O=C(c1cccs1)N1CCC(C(=O)N2CCN(Cc3ccc4c(c3)OCO4)CC2)CC1	–	–	–	–	·	·
Cc1ccc(Cl)c(Cn2cnc3c(cnn3C(C)(C)C)c2=O)c1F	–	–	–	–	·	·
O=C(CSc1nc2ccccc2[nH]1)NCc1ccccc1	–	–	–	14	–	–
CC1CCN(C(=S)NC(=O)c2ccccc2)CC1	–	–	–	–	·	·
O=c1cc(-c2ccccc2)nc(SCCOc2ccccc2Cl)[nH]1	–	–	–	12	–	–
O=C1NC[C@@H](Cc2ccc(O)cc2)N(CCc2cc(C(F)(F)F)cc(C(F)(F)F)c2)C1=O	–	–	11	–	–	–
O=C(CCc1ccccc1)N1CCCC(Nc2ccc(F)cc2)C1 (stereo not drawn)	–	–	–	11	–	–
CCOC(=O)CCCSc1nc(-c2ccc3c(c2)OCO3)cc(C(F)(F)F)c1C#N	–	51	–	–	·	·
COc1cccc(C2(O)CCN(C(=O)C3CCC3)CC2)c1	–	–	–	12	–	–
SMILES	NPR2 activator	NPR1 activator	PLCb3 inh	PLC-gamma1 inh	PLCgamma1 ctr	PLCb3 confirm
O=S(=O)(c1ccccc1)N1CCN(S(=O)(=O)c2ccc(F)cc2)CC1	–	–	–	–	·	·
Nc1cc2c(cc1Br)-c1ccccc1C2=NO	–	–	–	–	·	·
COC(=O)[C@H](C)NC(=O)/C=C/c1ccc(OC)cc1	–	–	–	9.8	–	–
COc1ccc(C(=O)NCC(=O)OC2CCCCC2=O)cc1 (stereo not drawn)	–	–	14	–	–	–
O=C(Nc1nc2c(Cl)cccc2s1)C1CC1	–	–	–	–	·	·
O=S(=O)(Nc1ccc(C(O)(C(F)(F)F)C(F)(F)F)cc1)c1cccc2cccnc12	–	–	–	10	–	–
Cn1ncc2nnn(-c3ccccc3)c(=O)c21	–	–	–	–	·	·
O=C(c1ccc(Cn2cnnn2)cc1)N1CCCC(Nc2ccc(F)cc2)C1 (stereo not drawn)	–	–	–	–	·	·
COCCCNC(=O)CCS(=O)(=O)Cc1ccc(C)cc1	–	–	–	–	·	·
